Structures are written as SMILES. Inconclusive results are not listed. The source made the active and inactive calls. Calls follow the shape of the dose curve; as a rule, active = well fitted curve in the direction sought with a large enough effect; inconclusive = small, poorly fitted or top-dose-only effect, or another doubt; inactive = no such curve, though single readings can be large; an effect the other way counts as inactive or inconclusive.

Test [1] concerns the target Arylsulfatase A (Homo sapiens) (UniProt P15289). Put plainly: qHTS screen for enhancers of Arylsulfatase A (ASA1): LOPAC Validation Assay (AID 720538). Also: potency is read from the fitted curve at half-maximal effect. The essentials:
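SV40-transformed fibroblasts from an MLD patient (ASA-I179S) were treated with compound for 48 h at 37 C. They were then lysed with 0.5 mM pNCS substrate (final) for 14 h at room temperature and stopped with NaOH; signal read by fluorescence (Ex 525/Em 598 nm), with increase denoting enhanced activity.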
Background: qHTS replaces the single test concentration by a dilution series.

Test [2] in a line: qHTS for compounds that reverse cellular toxicity of Amyloid beta (A-beta) peptide in yeast: LOPAC Validation Assay (AID 720559). The following applies: Potency: rescue of growth toxicity. The method in brief:
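Yeast expressing toxic A-beta grown with pinned compounds at 30 C for 48 hr. Growth measured as absorbance at 600 nm; data normalized to DMSO and to an equimolar FeCl3/clioquinol mixture as positive control.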

Test [3] can be described thus: qHTS for Activators of Parkin Expression: LOPAC Validation Assay (NLuc Reporter) (AID 720572). The method in brief:
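NLuc signal, read 10 min after reagent and following a prior FLuc read, is normalized to DMSO (0) and positive controls (100%). Cells: neuronal Parkin-promoter coincidence reporter line; compounds tested 7-point, 24 h, 37 C, 5% CO2.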

A short description of test [4]: qHTS for Activators of Parkin Expression: LOPAC Validation Assay (FLuc Reporter) (AID 720573). The essentials: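 Neuronal cell line stably expressing FLuc/NLuc coincidence reporter under the Parkin promoter, 1,500 cells/well, dosed 24 h after seeding in 7-point series for 24 h at 37 C. FLuc luminescence read; normalized to DMSO and positive control (100%).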
Test [5] concerns the target T1, Hexokinase-4 (Homo sapiens) + Glucokinase regulatory protein (Homo sapiens) (UniProt P35557+Q14397). Briefly: qHTS assay for inhibitors of recombinant human GCK-GKRP interaction: Diaphorase-coupled assay (AID 743205). The method in brief: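 Compounds pre-incubated 20 min with substrate, then 10 nM GST-GCK with 10 nM FLAG-GKRP added. GCK activity coupled via G6PDH and diaphorase to resorufin (5 mM glucose, 0.4 mM ATP, 0.15 mM NADP+, pH 7.6), read kinetically over 30 minutes at Ex 525/Em 590 nm.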

The target in test [6] is T1, Hexokinase-4 (Homo sapiens) + Glucokinase regulatory protein (Homo sapiens). Briefly: qHTS assay for inhibitors of recombinant human GCK-GKRP interaction: HTRF assay (AID 743207). The method in brief: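 HTRF binding of 5 nM GST-GCK and 5 nM FLAG-GKRP with 2 uM S6P in pH 7.1 Hepes buffer (MgCl2, KCl, DTT, Tween 20, BSA). Anti-FLAG XL665 and anti-GST donor added, 60 min at room temperature; 665/615 nm read, normalized to with- and without-GCK controls.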

For test [7] the target is unchanged. Put plainly: qHTS assay for inhibitors of recombinant human GCK-GKRP interaction: ADP-Glo assay (AID 743206). The essentials:
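Pin-transferred compounds meet a 15 nM GST-GCK/15 nM FLAG-GKRP/2 uM S6P mix (dispense concentrations). ATP is then added to 0.4 mM final with 5 mM glucose, and the reaction runs 60 min at room temperature. ADP is quantified luminescently.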

Arylsulfatase A (Homo sapiens), sequence (P15289 whole entry, looked up): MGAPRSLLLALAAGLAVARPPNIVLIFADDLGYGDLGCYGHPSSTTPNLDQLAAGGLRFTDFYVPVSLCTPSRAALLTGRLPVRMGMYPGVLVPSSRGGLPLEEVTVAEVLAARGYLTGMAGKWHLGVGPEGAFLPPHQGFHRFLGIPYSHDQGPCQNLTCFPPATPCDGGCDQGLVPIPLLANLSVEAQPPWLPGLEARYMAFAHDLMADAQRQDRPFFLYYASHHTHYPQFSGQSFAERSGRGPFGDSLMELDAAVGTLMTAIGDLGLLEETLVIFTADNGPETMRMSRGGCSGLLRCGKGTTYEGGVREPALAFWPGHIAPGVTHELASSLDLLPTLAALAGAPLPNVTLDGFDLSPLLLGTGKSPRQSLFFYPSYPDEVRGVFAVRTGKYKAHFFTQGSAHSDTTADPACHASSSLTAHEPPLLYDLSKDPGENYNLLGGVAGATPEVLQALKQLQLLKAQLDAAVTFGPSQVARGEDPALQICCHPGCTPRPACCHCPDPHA
T1 sequence (P35557 whole entry, looked up): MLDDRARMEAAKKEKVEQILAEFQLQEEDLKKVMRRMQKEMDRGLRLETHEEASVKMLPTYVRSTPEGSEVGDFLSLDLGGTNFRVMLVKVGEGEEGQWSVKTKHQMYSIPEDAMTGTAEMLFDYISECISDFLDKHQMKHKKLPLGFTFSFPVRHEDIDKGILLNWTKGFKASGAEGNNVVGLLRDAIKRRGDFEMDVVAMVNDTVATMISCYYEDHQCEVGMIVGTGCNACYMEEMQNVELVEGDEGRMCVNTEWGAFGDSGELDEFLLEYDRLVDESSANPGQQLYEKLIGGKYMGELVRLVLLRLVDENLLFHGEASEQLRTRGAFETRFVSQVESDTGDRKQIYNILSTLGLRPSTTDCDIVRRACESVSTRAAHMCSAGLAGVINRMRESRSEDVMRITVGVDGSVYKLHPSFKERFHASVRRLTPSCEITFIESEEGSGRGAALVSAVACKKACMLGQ
T1 sequence (Q14397 whole entry, looked up): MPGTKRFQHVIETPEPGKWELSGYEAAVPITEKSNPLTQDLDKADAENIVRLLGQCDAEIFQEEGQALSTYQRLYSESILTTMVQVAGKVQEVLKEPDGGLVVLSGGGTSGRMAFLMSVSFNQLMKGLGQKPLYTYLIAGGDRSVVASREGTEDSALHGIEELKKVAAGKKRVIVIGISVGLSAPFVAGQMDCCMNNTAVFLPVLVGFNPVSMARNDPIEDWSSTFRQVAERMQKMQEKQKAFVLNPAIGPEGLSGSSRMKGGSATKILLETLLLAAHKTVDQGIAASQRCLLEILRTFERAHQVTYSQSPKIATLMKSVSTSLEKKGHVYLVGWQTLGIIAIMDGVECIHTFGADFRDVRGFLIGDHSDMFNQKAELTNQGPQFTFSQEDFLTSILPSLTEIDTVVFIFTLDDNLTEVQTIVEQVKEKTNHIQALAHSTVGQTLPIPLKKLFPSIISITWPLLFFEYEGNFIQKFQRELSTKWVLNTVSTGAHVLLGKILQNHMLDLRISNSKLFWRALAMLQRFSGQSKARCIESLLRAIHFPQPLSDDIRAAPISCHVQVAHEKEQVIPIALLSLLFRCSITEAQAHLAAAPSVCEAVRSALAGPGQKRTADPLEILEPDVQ

On to `COc1cccc(C(=O)NCCN2CCN(c3ccc(Cl)cc3)CC2)c1`, for which the Potency result in test [1], in test [2], in test [3], in test [4] and in test [6] was “inactive” throughout. Further, the result in test [5] was inactive.
Turning to `O=c1[nH]c2cc([N+](=O)[O-])c([N+](=O)[O-])cc2[nH]c1=O`, the Potency in test [1] is 8.49 µM (active). In addition, the Potency result in test [2], in test [3], in test [4], in test [7] and in test [6] was “inactive” throughout.
With `Cn1c(=O)c2[nH]c(-c3ccccc3)nc2n(C)c1=O`, the Potency result in test [1], in test [2], in test [3] and in test [6] was “inactive” each time. Moreover, the outcome in test [5] was inactive.
For the compound `NC(CCCP(=O)(O)O)C(=O)O` (centres undefined), the Potency result in test [1], in test [2], in test [3] and in test [6] was “inactive” in each case. In addition, in test [5], the outcome was inactive.
For `Nc1nc(Cl)nc2c1ncn2[C@@H]1O[C@H](CO)[C@@H](O)[C@H]1O`, the Potency result in test [1], in test [2], in test [3], in test [4] and in test [6] was “inactive” in each case. Also, in test [5], the outcome was inactive.
For `C#C[C@]1(O)CC[C@H]2[C@@H]3CCC4=Cc5oncc5CC4(C)[C@H]3CCC21C` (some centres undefined), the Potency result in test [1], in test [2], in test [3], in test [4], in test [7] and in test [6] was “inactive” each time.
In the case of `C=C[C@@H]1CN2CC[C@@H]1C[C@H]2[C@H](O)c1ccnc2ccc(OC)cc12`, the Potency result in test [1], in test [2], in test [3], in test [4] and in test [6] was “inactive” each time. Further, the result in test [5] was inactive.
As to `O=C(c1cc(O)c(O)c([N+](=O)[O-])c1)c1ccccc1F`, the Potency in test [1] is 19 µM (active). Besides, the Potency result in test [2], in test [3], in test [4], in test [7] and in test [6] was “inactive” each time.
On to `CCCCC/C=C\CC(O)/C=C/c1cccc(CC(O)CCCCO)n1` (centres undefined), for which the Potency result in test [1], in test [2], in test [3], in test [4], in test [7] and in test [6] was “inactive” in each case.
With `NCCCS(=O)(=O)O`, the Potency entry in test [1], in test [2], in test [3], in test [7] and in test [6] was “inactive” each time. In addition, in test [5], the result was inactive.
As for `CO/N=C(\C(=O)N[C@@H]1C(=O)N2C(C(=O)O)=C(COC(C)=O)CS[C@H]12)c1csc(N)n1`, the Potency result in test [1], in test [2], in test [3], in test [4], in test [7] and in test [6] was “inactive” throughout.
On to `C[C@@H](NC(=O)/C(C#N)=C/c1ccc(O)c(O)c1)c1ccccc1`, for which the Potency entry in test [1], in test [2], in test [3], in test [4], in test [7] and in test [6] was “inactive” throughout.
For `O=C1NC(=O)/C(=C/c2ccc(-c3ccc(F)cc3O)o2)S1`, the Potency result in test [1], in test [2], in test [3], in test [7] and in test [6] was “inactive” in each case. In addition, the outcome in test [5] was inactive.
With `NC(=O)C1=CN(C2OC(COP(=O)(O)OP(=O)(O)OC[C@H]3O[C@@H](n4cnc5c(N)ncnc54)[C@H](OP(=O)(O)O)[C@@H]3O)C(O)C2O)C=CC1` (some centres undefined), the Potency entry in test [1], in test [2], in test [3], in test [4] and in test [6] was “inactive” throughout.
Consider `Cc1cc2c(cc1Cl)N(C(=O)Nc1ccc(Oc3cccnc3C)nc1)CC2`, for which the Potency result in test [1], in test [2], in test [3], in test [4], in test [7] and in test [6] was “inactive” each time.
As to `O=C(CCCCCN1CCN(c2ccccc2-c2ccccc2)CC1)NC1CCCc2ccccc21` (centres undefined), the Potency entry in test [1], in test [2], in test [3], in test [4], in test [7] and in test [6] was “inactive” each time.
On to `Ic1ccc(N2CCN(Cc3c[nH]c4ncccc34)CC2)cc1`, for which the Potency entry in test [1], in test [2], in test [3] and in test [6] was “inactive” in each case. Besides, the outcome in test [5] was inactive.
As to `CC(C)Cc1ccc([C@H](C)C(=O)O)cc1`, the Potency entry in test [1], in test [2], in test [3], in test [7] and in test [6] was “inactive” in each case. Besides, the result in test [5] was inactive.
As to `O=C(O)c1cc(=O)c2ccccc2[nH]1`, the Potency result in test [1], in test [2], in test [3], in test [7] and in test [6] was “inactive” throughout. The outcome in test [5] was inactive.
Turning to `COc1cccc(OC)c1OCCNCC1COc2ccccc2O1` (centres undefined), the Potency result in test [1], in test [2], in test [3], in test [4] and in test [6] was “inactive” throughout. The result in test [5] was inactive.
With `C[N+](C)(C)CCOP(=O)(O)OP(=O)([O-])OC[C@H]1O[C@@H](n2ccc(N)nc2=O)[C@H](O)[C@@H]1O`, the Potency result in test [1], in test [2], in test [3] and in test [6] was “inactive” each time. For the same compound, in test [5], the outcome was inactive.
As for `O=C1NC(=O)/C(=C/c2ccc3nccnc3c2)S1`, the Potency entry in test [1], in test [2], in test [3], in test [7] and in test [6] was “inactive” each time.
For `Cn1ncc(S(=O)(=O)Cc2ccccc2)c(Br)c1=O`, the Potency result in test [1], in test [2], in test [3], in test [4] and in test [6] was “inactive” each time. The result in test [5] was inactive.
Consider `Oc1ccccc1O`, for which the Potency result in test [1], in test [2], in test [3] and in test [6] was “inactive” each time. Also, in test [5], the result was inactive.
For `CC(COc1ccc(/C=C/c2ccccc2)cc1)[N+](C)(C)C` (centres undefined), the Potency result in test [1], in test [2], in test [3], in test [4] and in test [6] was “inactive” each time. Besides, the outcome in test [5] was inactive.
With `OC[C@H]1O[C@@H](n2cnc3c(NC4CCCCC4)ncnc32)[C@H](O)[C@@H]1O`, the Potency result in test [1], in test [2], in test [3], in test [7] and in test [6] was “inactive” each time. In addition, the outcome in test [5] was inactive.
Consider `O=C(O)c1cc([N+](=O)[O-])ccc1NCCCc1ccccc1`, for which the Potency result in test [1], in test [2], in test [3], in test [7] and in test [6] was “inactive” in each case. For the same compound, in test [5], the outcome was inactive.
On to `COc1ccccc1N1CCN(CCN(C(=O)c2ccc(I)cc2)c2ccccn2)CC1`, for which the Potency entry in test [1], in test [2], in test [3], in test [7] and in test [6] was “inactive” throughout. Moreover, the result in test [5] was inactive.
Take `CN1CCc2cccc3c2C1Cc1ccc(O)c(O)c1-3` (centres undefined): the Potency entry in test [1], in test [2], in test [3], in test [7] and in test [6] was “inactive” each time. For the same compound, the result in test [5] was inactive.
As for `CCNC(=O)[C@H]1O[C@@H](n2cnc3c(N)nc(NCCc4ccc(CCC(=O)O)cc4)nc32)[C@H](O)[C@@H]1O`, the Potency result in test [1], in test [2], in test [3], in test [7] and in test [6] was “inactive” in each case. In test [5], the result was inactive.
Turning to `CCCCCC(O)c1cccc(OCc2ccc3ccccc3n2)c1` (centres undefined), the Potency entry in test [1], in test [2], in test [3], in test [7] and in test [6] was “inactive” each time.
Regarding `CCCN(CC1CC1)c1nc(C)nc(Nc2c(Cl)cc(Cl)cc2Cl)c1Cl`, the Potency entry in test [1], in test [2], in test [3], in test [4], in test [7] and in test [6] was “inactive” throughout.

For the origin of these results see PubChem BioAssay (NCATS).
